# Screens from PubChem.
# Compounds with a hit are over-represented: about 4.7% of the library has one in this group of screens.
# ATXN2 expr inh: ATXN2 expression inhibition; Potency, µM (top dose mostly 57 µM), inactives show top-dose activity change, negative = inhibition, most hits filed as inhibitors; 360,000 tested, 0.72% active; AID 1745845; HEK-293 ATXN2-luciferase reporter, luminescence, 24 h; further: potency means the concentration at half of the fitted maximal effect; on the % scale 0 is the no-effect control and ±100 the full control effect; nearly all actives have a fitted effect of over 55% in size
#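 qHTS (up to 57 uM final) was run with 24 h compound exposure of reporter cells at 37 °C. Each well was multiplexed: SteadyGlo luminescence measured ATXN2-luciferase expression after a fluorogenic Gly-Phe-AFC viability readout (25 uM final).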
# HepG2 tox: HepG2 cytotoxicity, counter-screen for TGF-b inhibitors; Potency, µM (top dose mostly 46.1 µM), inactives show at the top dose activity change, negative = cytotoxicity, actives largely listed as cytotoxic; 410,000 tested, 0.76% active; HepG2 CAGA-GFP viability, ATP luminescence, 18 h; further: potency means the concentration at half of the fitted maximal effect
#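 CellTiter-Glo luminescence gave cytotoxicity after 18 hours at 37 degrees C. The cells were HepG2 CAGA-GFP in 1% FBS DMEM, stimulated with 500 pg/mL TGF-beta after compound addition. %Activity was normalised to no-cell wells (complete cell-killing) and DMSO (no toxicity), and curves were fitted and classified.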
# D3 ag: D3 dopamine receptor (human) agonism. P35462. D3R DiscoveRx beta-arrestin cells, luminescence, 90 min. max activation, %. 410,000 tested, 0.58% active; in the data active means max activation above about 30%; further: 0% is about no effect
# Target sequence (P35462 whole entry, looked up): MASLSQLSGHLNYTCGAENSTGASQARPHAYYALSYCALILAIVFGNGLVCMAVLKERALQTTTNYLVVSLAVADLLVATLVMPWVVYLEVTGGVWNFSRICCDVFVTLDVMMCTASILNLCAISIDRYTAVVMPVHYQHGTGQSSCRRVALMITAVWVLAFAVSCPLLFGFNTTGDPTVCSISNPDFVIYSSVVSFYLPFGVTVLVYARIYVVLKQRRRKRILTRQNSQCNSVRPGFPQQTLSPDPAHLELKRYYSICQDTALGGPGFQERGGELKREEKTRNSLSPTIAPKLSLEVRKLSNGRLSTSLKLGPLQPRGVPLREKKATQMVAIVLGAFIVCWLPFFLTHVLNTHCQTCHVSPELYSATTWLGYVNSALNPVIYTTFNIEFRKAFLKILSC
#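 Agonist mode: compounds and dopamine controls were applied to plated cells for 90 min at 37 degrees C after an overnight attachment at 1500 cells/well. Luminescent read-out followed 30 - 60 minutes at room temperature with DiscoveRx detection reagent.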
# S2 tox: cell viability loss in ATXN counter-screen; S2 cells (HEK-293 line with an ATXN2-luciferase reporter) viability, CellTiter-Fluor protease fluorescence, 24 h; AID 651635; Potency, µM (series often up to 56.7 µM), actives largely listed as cytotoxic; 400,000 tested, 0.49% active; further: potency means the concentration at half of the fitted maximal effect; nearly all actives have a fitted effect of over 40% in size
# D3 antag: D3 dopamine receptor (human) antagonism; P35462; D3R cells, DiscoveRx beta-arrestin luminescence, antagonist mode; stronger effect = lower value; max response, negative = inhibition, %; 360,000 tested, 2.5% active; AID 652054; in the data active means max response below about -50%; inconclusive means no clear call, values can overlap the other calls; further: on the % scale 0 is the no-effect control and ±100 the full control effect
#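 Cells plated overnight at 1500 cells/well, then exposed to library compounds with dopamine controls for 90 minutes at 37 degrees C. DiscoveRx reagent added for 30–60 minutes at room temperature; luminescence read, quantitative HTS format.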
# TGFb inhibitor: TGF-b pathway inhibition. HepG2 CAGA-GFP TGF-b/SMAD3 reporter, GFP fluorescence, 18 h; TGF-beta stimulated, 500 pg/mL final. Potency, µM (highest dose often 46.1 µM), without a hit: top-dose activity, negative = inhibition, most hits filed as inhibitors. 410,000 tested, 1.2% active. AID 588855; further: potency means the concentration at half of the fitted maximal effect; on the % scale 0 is the no-effect control and ±100 the full control effect; nearly all actives have a fitted effect of over 65% in size
#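 Cell-based qHTS in HEPG2 carrying a CAGA-GFP Smad reporter; compounds added before 500 pg/mL final TGF-beta, 18 h incubation at 37 degrees C, GFP fluorescence quantified per cell by imaging cytometry.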
# The depositor's hits bear a star; i = inactive; ? = inconclusive; · = no result given. Unless noted, the call rests on the fitted dose curve; in most records, active means well fitted curve in the direction sought with a large enough effect; inconclusive means small, poorly fitted or top-dose-only effect, or another doubt; inactive means no such curve, though single readings can be large; an effect the other way counts as inactive or inconclusive.
SMILES,ATXN2 expr inh,HepG2 tox,D3 ag,S2 tox,D3 antag,TGFb inhibitor
OC1CCN(Cc2ccc3c(c2)CN(C/C=C/c2ccco2)CCO3)CC1,·,·,·,i,·,·
CSc1ccc(/C=C2\C=Cc3ccc([N+](=O)[O-])cc32)cc1,·,-0.2%,·,·,·,3.7%
O=c1c(Cl)c(N/N=C/c2ccc(Cl)cc2)cnn1-c1ccccc1,·,14.1µM*,1.1,?,0.1,?
CC(C)C(=O)N1c2nc(C(C)C)nn2C2(CCCCC2)[C@@H]2CCCC[C@@H]21,·,-14.3%,-13.2,·,·,-8.4%
CN(C)c1ccc(/C=[N+]2\C(=O)CC(=O)NC2=O)cc1,·,0.8%,·,·,·,1.4%
CCn1c(N2CCN(S(=O)(=O)c3ccc(OC)cc3)CC2)nc2ccccc21,-31.0%,-25.2%,36.2*,i,-1.5,?
C/C=C(\C)CN1CCN(c2cc(C)ccc2C)CC1,-2.5%,-0.7%,-37.7,i,-85.7*,-16.5%
O=C(CCC(=O)c1ccc(F)cc1)NCC1(N2CCCCC2)CCCCC1,-31.8%,-4.5%,-11.5,i,-88.5*,-18.5%
O=Cc1cccc(C=O)c1,·,1.4%,·,·,·,-7.3%
Cc1ccccc1/C=N/Nc1nc2ccccc2[nH]1,30.1%,-17.2%,-3.3,i,4.5,-22.7%
Cc1ccccc1-n1c(C)cc(/C=N/NC(=O)c2ccncc2)c1C,33.8%,-32.1%,-15.5,i,-29.2,-25.3%
COC(=O)c1ccc(/C=C/c2ccc3cccc(OC(C)=O)c3n2)cc1,39.8%,-35.2%,-15.6,i,-64.2*,?
CCOc1ccc(NC(=O)C2CCC(CNS(=O)(=O)c3ccc4c(c3)CCCC(=O)N4)CC2)cc1 (configuration not stated),-2.6%,0.0%,1.6,?,·,2.7%
CCOc1ccccc1C1CC(=O)NC(C)=C1C(=O)OCc1ccc(C)cc1 (configuration not stated),2.4%,-51.7%,18.0,i,·,?
O=C(Nc1nnc(CCc2ccccc2)s1)C1CCN(C(=O)c2ccco2)CC1,·,-8.2%,·,·,·,-17.0%
COc1ccc(-n2nc([N+](=O)[O-])c(=NCCc3ccc(OC)c(OC)c3)n2O)cc1,-22.9%,15.8µM*,-20.3,i,-17.4,-31.2%
CCn1c(O)c(N=NC(=O)CNC(=O)c2ccccc2F)c2ccccc21,-0.7%,11.3%,-6.9,i,-74.3*,-1.3%
O=C(/C=C/c1ccc([N+](=O)[O-])cc1)c1ccccc(=O)c1O,?,-31.1%,-22.1,·,-106.5*,3.16µM*
O=C(NCCc1ccccc1)c1ccc(Cn2c(SCc3ccccc3)nc3cccnc32)cc1,14.9%,-24.6%,-6.3,i,·,-5.7%
Cc1ccc(/C=C2/CNC/C(=C/c3ccc(C)cc3)C2=O)cc1,?,-51.1%,-4.7,?,-50.8*,10µM*
Cc1ccc[n+](CC(=O)Nc2c(Cl)cc(Cl)cc2Cl)c1,-14.4%,-9.6%,-2.9,i,-17.0,0.2%
CC(=O)c1ccc(-c2ccc3c4c(ccc3c2)OC(CNC(=O)[C@@H]2CCCN2C(C)=O)C4)s1 (some centres not stated),·,·,·,i,·,·
COc1ccc2c(c1)c1c(c(=O)n(CCc3ccccc3)c(=O)n1Cc1cccc(Cl)c1)n2C,1.1%,3.4%,7.4,i,·,9.5%
O=C(c1ccco1)N(CCC(c1ccccc1)c1ccco1)Cc1ccc(F)cc1 (configuration not stated),-12.7%,-21.0%,11.3,i,17.9,?
CCCN(CCC)CCNC(=O)CCC(=O)Nc1ccc2nc(N3CCOCC3)cc(C)c2c1,13.1%,-23.2%,-42.7,·,-65.8*,-8.2%
Cc1ccc(S(=O)(=O)CCC(=O)N2CCN(c3ccc(Cl)cc3)CC2)cc1,?,-17.0%,32.1*,i,13.2,-4.1%
